The results in this text go back to PMC7826789 (International Journal of Molecular Sciences, 2021).

The subject of the first assay is ACVR1B.
`COc1cc(-c2cncc(-c3cnn(C4CCNCC4)c3)c2)cc(OC)c1OC` [K05908]: the Kinases covered result is “ACVR1B”. The same measure, in the same setting: in the case of `Cc1cccc(-c2nc(Nc3ccncc3)c3ccccc3n2)n1` [GW855857] it was “ACVR1B”; in that of `Cc1cccc(-c2cc(Nc3ccncc3)c3ccccc3n2)n1` [GSK223675], “ACVR1B”.

The test system of the next assay is AURKC.
On to `COc1cccc(-c2c[nH]c3c(N/N=C/c4ccncc4)ncnc23)c1` [GW814408X], for which the Kinases covered entry was “AURKC”. On the same count and under the same terms, in the case of `CN1CCN(C(=O)c2ccc(NC(=O)Nc3ccc(N(C)c4ccnc(Nc5ccc(CS(C)(=O)=O)cc5)n4)cc3)cc2)CC1.Cl` [GW830263A] it was “AURKC”; in that of `CN(C)CCNC(=O)Nc1ccc(N(C)c2ccnc(Nc3ccc(CS(C)(=O)=O)cc3)n2)cc1.Cl` [GW830900A], “AURKC”; in that of `CCn1cc(-c2ccnc3[nH]c(-c4cccc(CN(C)C)c4)cc23)c(-c2ccc(NC(=O)N(C)C)cc2)n1` [GSK1070916], “AURKC”.

The test system of a further assay is BLK.
In the case of `COc1cc2ncnc(Nc3cccc(Cl)c3F)c2cc1O[C@H]1CC[C@@]2(CC1)NCCNC2=O` [BI00113608], the Kinases covered entry is “BLK”. For the molecule `COc1cc2ncnc(Nc3cccc(Cl)c3F)c2cc1O[C@H]1CC[C@H]([C@@H]2NCCNC2=O)CC1` [BI00133844], the Kinases covered result was “BLK”.

In the case of `Cc1ccc(C(=O)Nc2ccc(Nc3ccnc4cc(-c5ccccn5)ccc34)cc2O)cc1` [GW440146], the Kinases covered result was “BLK”.

A further assay has as its system BRAF.
Take `CN(C)CCN(C)C(=O)c1cc(-c2ccncc2)c(-c2ccc(Cl)c(O)c2)o1` [SB-710397]: the Kinases covered result was “BRAF”. On the same count and under the same terms, in the case of `CCCS(=O)(=O)Nc1ccc(F)c(-n2cc(-c3cncc(OC)c3)nn2)c1F` [BI00865461] it was “BRAF”; in that of `O=C(Nc1cccc(-c2nn3ncccc3c2-c2ccnc(Nc3cccnc3)n2)c1)c1c(F)cccc1F` [GSK312879], “BRAF”.

Turning to `COC(=O)c1c(-c2ccccc2)c2cc(OC)ccc2c(=O)n1Cc1ccccc1` [TPKI-97], the Kinases covered result is given as “BRAF”. For `CN(C)CCOc1ccc(-c2nc(-c3ccc4c(c3)CC/C4=N\O)c(-c3ccncc3)[nH]2)cc1` [SB-590885], the Kinases covered entry is “BRAF”.
